LmPK inh: blocks Leishmania mexicana pyruvate kinase activity. Q27686. purified LmPK, Kinase-Glo ATP luminescence, 1 h. Potency, µM (doses to about 57.5 µM), without a hit: top-dose activity change, negative = inhibition, hits mostly inhibitors. 0.37% of 290,000 active. AID 1721; further: potency means the concentration at half of the fitted maximal effect; on the % scale 0 is the no-effect control and ±100 the full control effect
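Screened at intermediate enzyme activity to detect both inhibitors and activators: LmPK at 0.1 nM, with a 0.5 nM enzyme column as activation reference. PEP 0.5 mM, ADP 0.1 mM; ATP detected by luminescence after 1 h.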
Giardia FBPA inh: Giardia lamblia aldolase inhibition | purified Giardia FBPA | Potency, µM (highest dose often 59.6 µM), without a hit: at the top dose activity, negative = inhibition, actives largely listed as inhibitors | 0.71% of 290,000 active; further: potency means the concentration at half of the fitted maximal effect; on the % scale 0 is the no-effect control and ±100 the full control effect; nearly all actives have a fitted effect of over 55% in size
Target sequence (A8B2U2 whole entry, looked up): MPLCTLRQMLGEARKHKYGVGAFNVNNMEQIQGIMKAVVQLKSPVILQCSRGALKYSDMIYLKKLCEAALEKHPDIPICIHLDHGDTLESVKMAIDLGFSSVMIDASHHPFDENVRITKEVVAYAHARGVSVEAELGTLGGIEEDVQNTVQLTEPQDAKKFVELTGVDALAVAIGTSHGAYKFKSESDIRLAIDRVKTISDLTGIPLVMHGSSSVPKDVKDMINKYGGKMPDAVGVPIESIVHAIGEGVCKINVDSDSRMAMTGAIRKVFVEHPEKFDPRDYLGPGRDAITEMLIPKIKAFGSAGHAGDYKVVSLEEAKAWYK
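Giardia FBPA (40 nM reagent) was preincubated 10 min at RT with compound (up to 57.5 uM final), then substrate plus GAPDH/TPI/NAD/arsenate coupling system with diaphorase/resazurin was added; resorufin fluorescence (525/598 nm) was read after 20 min.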
Tb PYK inh: inhibitors of Trypanosoma brucei pyruvate kinase; TbPYK enzyme, Kinase-Glo Plus ATP luminescence, 45 min; Potency, µM (doses to about 76.8 µM), inactives show at the top dose activity, negative = inhibition, most hits filed as inhibitors; 0.12% of 410,000 active; further: potency means the concentration at half of the fitted maximal effect; on the % scale 0 is the no-effect control and ±100 the full control effect; nearly all actives have a fitted effect of over 50% in size
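TbPYK + substrate in 50 mM TEA pH 7.2, 100 mM KCl, 10 mM MgCl2, 0.05% BSA, 0.01% Tween-20; cpd pinned; ADP 130 uM final; 45 min RT; Kinase-Glo Plus 10 min; luminescence endpoint.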
Cycloheximide cs: counter-screen for Shiga toxin inhibitors: cycloheximide protein synthesis inhibition. 12% of 300,000 active. AID 2314. cell reporter, cycloheximide protein synthesis inhibition counterscreen. max response, %; in the data active means max response mostly above about 13%, no sharp cut-off; inactive means mostly below about 14%; further: read at 38.3 µM for the half of the compounds with a filed dose; 0% is about no effect
RE007 growth inh: less growth of the S. pombe RE007 Vpr strain; Potency, µM (top dose mostly 92.2 µM), inactives show at the top dose activity change, negative = less growth, usual class: inhibitors; 0.21% of 360,000 active; S. pombe RE007 Vpr strain, BacTiter-Glo ATP luminescence, 24 h; active means well fitted falling curve with a large enough effect; inconclusive means small, poorly fitted or top-dose-only effect; inactive means no such curve, though single readings can be large or run the other way; further: potency means the concentration at half of the fitted maximal effect; on the % scale 0 is the no-effect control and ±100 the full control effect; nearly all actives have a fitted effect of over 50% in size
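Fission yeast RE007 carrying one integrated HIV-1 vpr copy, seeded at OD 0.01 in PMG+AL medium with 23 nL pinned compound. Grown 24 h at 30 degrees; viability read by BacTiter-Glo luminescence after 5 min.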
Shiga toxin inh: inhibitors of Shiga toxin in Vero cells; Vero cells, Shiga toxin protein synthesis inhibition reporter; inhibition, % at 38.7 µM; 9.2% of 290,000 active; AID 2315; in the data active means inhibition mostly above about 28%, no sharp cut-off; inactive means mostly below about 43%; further: 0% is about no effect
An asterisk follows results filed as active; ? = inconclusive; . = no result given; + = active, no number. The full list was thinned out, with hits kept by preference. Unless noted, the call rests on the fitted dose curve; in most records, active means well fitted curve in the direction sought with a large enough effect; inconclusive means small, poorly fitted or top-dose-only effect, or another doubt; inactive means no such curve, though single readings can be large; an effect the other way counts as inactive or inconclusive.

SMILES | LmPK inh | Giardia FBPA inh | Tb PYK inh | Cycloheximide cs | RE007 growth inh | Shiga toxin inh
Cc1ccc(C=Nc2ccc(N(C)C)cc2)o1 | ? | ? | -6% | 24* | ? | 109*
N=c1oc2c3c4c(cc2cc1C(=O)Nc1ccccc1)CCCN4CCC3 | 8% | ? | 2% | 23* | 5% | 28
COCCn1c(=O)c(-c2ccc(F)cc2)nc2cnc(N3CCOCC3)nc21 | . | 6% | . | . | . | .
Cc1cc(-c2ccc(Br)cc2)n[nH]1 | -1% | -1% | -3% | 31* | -9% | 82*
CCC(C)c1ccc(OCc2ccc(C(=O)OC)o2)cc1 (stereo not drawn) | -2% | 3% | -1% | 101* | 7% | 149*
Cc1ccc(-c2cc(C(F)F)nc(NCc3cccs3)n2)cc1 | -1% | -1% | 13% | 0 | -2% | 9
Cn1sc(NC(=O)c2cccc(Cl)c2)nc1=O | -16% | -15% | -5% | 16 | -17% | 51*
CCOc1ccccc1NC(=O)Nc1ccc(Cl)cc1 | -5% | -12% | 0% | 76* | . | 41*
COC1=C(NCc2ccc3c(c2)OCO3)C(=O)C(OC)=C(NCc2ccc3c(c2)OCO3)C1=O | . | . | -8% | . | 10% | .
COc1cccc(NC(=O)c2oc3ccccc3c2NC(=O)c2ccc(F)c(F)c2)c1 | . | . | -5% | . | . | .
CNc1ncncc1-c1c(C)noc1C | . | 5% | . | . | . | .
COc1cc(CC(=O)Nc2cccc(SC)c2)cc(OC)c1OC | 1% | -1% | -5% | 1 | -4% | 23
O=C1CN(C(=S)NC(=O)c2ccc(-c3ccccc3)cc2)CCN1 | -5% | ? | -22% | 15* | 36% | 62
Clc1ccc(SCc2nc3ccccc3[nH]2)cc1 | -20% | 3% | -4% | 49* | -22% | +
Cc1cc(C)c2oc(-c3ccc(Cl)c(NC(=O)c4cccs4)c3)nc2c1 | . | . | -9% | . | . | .
Cc1ccc(CNC(=O)c2ccc(N3Cc4ccccc4Oc4ncccc43)s2)cc1 | . | . | -4% | . | . | .
Cc1ccc(C(NC(=O)NN2CCN(C)CC2)C(Cl)Cl)cc1F (stereo not drawn) | 1% | -4% | 2% | 32* | -19% | 79*
CC1(C)CC(=O)C(C=Nc2ccc(N)cc2)=C(O)C1 | -7% | -26% | 0% | 40* | -8% | 81*
Cc1ccccc1-c1nnc(SCc2ccccc2F)o1 | -7% | 0% | 6% | 58* | -11% | 87*
COc1ccc(/C=C2\N=C(SC)N(c3ccccc3OC)C2=O)cc1 | 1% | -24% | 4% | 25* | -7% | 33
COc1ccc(SCC(Cc2ccccc2)N2CCN(C)CCC2=O)cc1 (stereo not drawn) | . | 3% | . | -5 | . | -20
C[C@@H](C1=C(CCN(C)C)Cc2ccccc21)c1ccccn1 | . | 0% | 0% | . | . | .
CCOC(=O)Nc1cccc(Cl)c1C | -7% | -7% | 4% | -4 | -2% | 7
CCOC(=O)c1[nH]c(C)c(CCC(=O)Nc2cc(Cl)ccc2C)c1C | . | . | 1% | . | . | .
CN1CCN(CCC(=O)Nc2ccc3c(c2)OCO3)CC1 | 2% | 2% | 3% | -1 | 55% | 2
CC1(O)c2ccccc2C(=O)N1Cc1ccccc1 (stereo not drawn) | -4% | -7% | 1% | 0 | -14% | 11
CCCCCC/C=N/Nc1nnc(Cc2ccccc2)c(=O)[nH]1 | -4% | -5% | -26% | -4 | -3% | 18
O=C(N[C@@H](Cc1ccccc1)C(=O)OCc1ccccc1)c1nc[nH]c1C(=O)N1CCc2ccccc2C1 | 4% | -16% | -4% | 18* | 3% | 16
CCOc1ccc(NC(=O)c2sc3nc4c(cc3c2N)CN(Cc2ccccc2)CC4)cc1 | . | . | 2% | . | . | .

Screening data deposited in PubChem by National Center for Advancing Translational Sciences (NCATS).
